Consider 36 compounds from article PMC5540273 (PLoS ONE, 2017).
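Further: KINOMEscan kinase panel screen.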

The test relates to PAK6. The settings on record: concentration: 1 μM, replicates: in singlicate; n = 1.
`FC(F)(F)c1ccc(/C=C/c2cncnc2Nc2ccc3[nH]c(Cc4ccccc4)nc3c2)cc1` [GW709199]: the “%Inh” value was 0%.
Then `COc1ccc(Nc2nccc(NCCNC(=O)c3cc4ccccc4s3)n2)cc1` [GSK1379896], with 1%; and `Cl.Cl.NCC(NCc1ccc(-c2ccnc3[nH]ccc23)s1)c1ccccc1` (stereo not drawn) [GSK1321565], with 2%.
The figure for `O=C(Nc1cccc(-c2nn3ncccc3c2-c2ccnc(Nc3ccccc3)n2)c1)c1c(F)cccc1F` [GSK198271] is 1%; for `Cn1cc(-c2ccc3c(c2)CCN3C(=O)Cc2cccc(F)c2)c2c(N)ncnc21` [GSK2603358] it is 0%; for `Nc1ncc(-c2cccnc2)c2scc(-c3ccc4c(c3)CCN4C(=O)Cc3ccccc3)c12` [GSK683281] it is 0%.
Then `COC(=O)Nc1nc2cc(Oc3ccc(NC(=O)Nc4cc(C(F)(F)F)ccc4F)cn3)ccc2[nH]1.Cl.Cl` [GW681170], with 0%; and `CCn1c(-c2nonc2N)nc2c(C#CC(C)(C)O)nc(OC[C@H](N)c3ccccc3)cc21` [GSK943949], with 97.9%; and `COc1ccc(Nc2nccc(N3CCC(NC(=O)Nc4cccc(OC)c4)C3)n2)cc1` (stereo not drawn) [GSK1379742], with 0%.
As to `O=C(Nc1cccc(Oc2ccc3nc(NC(=O)C4CC4)cn3n2)c1)c1ccccc1C(F)(F)F`, the “%Inh” value is on record as 9%.
The figure for `Fc1ccc(-c2ncn(C3CCNCC3)c2-c2ccnc(Oc3ccc(-c4ccccc4)cc3)n2)cc1` [SB-245391] is 25%; for `CC(=O)Nc1nc2cnc(Nc3cc(NC(=O)c4cccc(C5(C#N)CC5)c4Cl)ccc3C)nc2s1` it is 0%; for `Clc1ccc(-c2nn3ncccc3c2-c2ccnc(Nc3ccc4c(c3)OCCO4)n2)cc1` [GW829116] it is 2%.
Then `O=C(Nc1ccccc1F)NC1CCN(c2ccnc(Nc3ccc(F)cc3)n2)CC1` [GSK1379800], with 0%; and `c1ccc(-c2cnc3nccnn23)cc1` [AH20685], with 0%; and `COc1cc2c(cc1OCCN1CCNCC1)ncc1c3ccc(C#N)cc3[nH]c21`, with 8%.
The figure for `COc1cccc(C2=C(Nc3ccc(Cl)c(C(=O)O)c3)C(=O)NC2=O)c1` [SB-390769] is 6%; for `O=C(O)C(F)(F)F.O=C(O)C(F)(F)F.O=c1[nH]ccc2nc(N[C@@H]3CCCNC3)nc(Nc3ccc(S(=O)(=O)N4CCOCC4)cc3)c12` [GSK2177277] it is 97.9%; for `COc1cccc(NC(=O)NC2CCN(c3ccnc(Nc4cc(OC)c(OC)c(OC)c4)n3)C2)c1` (stereo not drawn) [GSK1379763] it is 16%.
For the compound `O=c1[nH]cc(-c2ccc(N3CCOCC3)cc2)c2sc(-c3cn[nH]c3)cc12` [GSK2276055], the “%Inh” value came out at 17%.
The figure for `Nc1ncc(-c2ccc3nccc(-c4ccncc4)c3c2)cc1S(=O)(=O)N1CCOCC1` [GSK1627798] is 0%; for `Cl.c1ccc(-c2ccc3c(Nc4ccc5[nH]ncc5c4)ccnc3c2)nc1` [GW440137] it is 3%.
With `Cc1ccc(C)c(NC(=O)NC2CCN(c3ccnc(Nc4ccc(F)cc4)n3)C2)c1` (stereo not drawn) [GSK1379720], the “%Inh” value is reported as 0%.
Then `Cl.Cl.NCC(NC(=O)c1cc(-c2ccccc2)c(-c2ccnc3[nH]ccc23)s1)c1ccccc1` (stereo not drawn) [GSK1321561], with 12%.
As to `Cc1occc1-c1ncc(OC[C@@H](N)Cc2c[nH]c3ccccc23)cc1-c1ccc2[nH]nc(C)c2c1.O=C(O)C(F)(F)F` [GSK682037], the “%Inh” value is 15%.
Then `CN(c1ccc(NC(=O)Nc2cc(C(F)(F)F)ccc2F)cc1)c1ccnc(Nc2ccc(S(N)(=O)=O)cc2)n1` [GW809893], with 10%; and `CC(C)c1nc(-c2cccc(NS(=O)(=O)c3c(F)cccc3F)c2F)c(-c2ccnc(Nc3ccc(N4CCOCC4)nc3)n2)s1` [GSK2008607], with 9%; and `Cc1cccc(Nc2nc(N[C@H]3CCNC3)ncc2C(N)=O)c1.Cl` [GSK2197149], with 78%.
On to `COc1cccc(C(=O)Nc2cccc(Oc3ccc4nc(NC(=O)C5CC5)cn4n3)c2)c1`, for which the “%Inh” value is on record as 15%.
The figure for `Cl.c1ccc(-c2ccc3c(Nc4ccc5[nH]ccc5c4)ccnc3c2)nc1` [GW440138] is 0%; for `CC(=O)N1CCN(c2ccc(Nc3nccc(-c4sc(C(C)C)nc4-c4cccc(NS(=O)(=O)c5cccc(Cl)c5)c4)n3)cn2)CC1` [GSK1660437] it is 0%; for `O=C(Nc1cccc(-c2nn3ccccc3c2-c2ccnc(Nc3cccc(C(F)(F)F)c3)n2)c1)c1c(F)cccc1F` [GSK292658] it is 0%.
On to `O=C(NC1CCN(c2ccnc(Nc3ccc(F)cc3)n2)C1)c1cc2ccccc2s1` (stereo not drawn) [GSK1379716], for which the “%Inh” value worked out at 0%.
Then `COc1cc(Nc2nccc(-c3c(-c4cccc(NC(=O)c5c(F)cccc5F)c4)nn4ncccc34)n2)cc(OC)c1OC` [GSK327238], with 11%; and `COc1cccc(-c2ccc3c(NC(=O)C4CC4)n[nH]c3n2)c1` [SB-710903], with 0%.
Then `Cn1cc(-c2ccc3c(c2)CCN3C(=O)Cc2cccc(Cl)c2)c2c(N)ncnc21` [GSK2606590], with 0%.
